# Results published in PMC7862700, “An all-to-all approach to the identification of sequence-specific readers for epigenetic DNA modifications on cytosine”.
# Columns and labels:
# Assay in all cases: DAPPL (digital affinity profiling via proximity ligation, sequencing); 10 mM Tris-HCl pH 7.5, 50 mM NaCl, 1 mM DTT, 4% glycerol, room temperature, 30 min; GST-TFs on glutathione beads, 16-mer random dsDNA library, 0.1% formaldehyde crosslink after washing; high values mean tight binding
# FLI1 = molecular target: T1, FLI1 (Homo sapiens, UniProt Q01543 1-452); conditions: protein: recombinant; tags: N-terminal GST; dsDNA, one strand shown
# T1 sequence: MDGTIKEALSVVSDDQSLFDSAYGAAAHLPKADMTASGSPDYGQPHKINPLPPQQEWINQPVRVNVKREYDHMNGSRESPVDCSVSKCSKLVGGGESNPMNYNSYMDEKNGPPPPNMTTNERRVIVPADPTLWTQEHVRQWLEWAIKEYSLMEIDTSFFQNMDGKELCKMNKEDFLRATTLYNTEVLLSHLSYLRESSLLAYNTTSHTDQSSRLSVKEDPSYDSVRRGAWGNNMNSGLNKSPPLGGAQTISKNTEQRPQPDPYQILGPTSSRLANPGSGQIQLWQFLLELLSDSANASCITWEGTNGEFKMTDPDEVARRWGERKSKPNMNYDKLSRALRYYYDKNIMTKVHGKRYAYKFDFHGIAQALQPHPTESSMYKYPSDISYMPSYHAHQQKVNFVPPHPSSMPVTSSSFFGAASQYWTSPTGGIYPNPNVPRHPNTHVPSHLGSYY
# Summary of the method: (§1)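 The binding signal reported is, for every hexamer, its read frequency for a factor over its read frequency for the tag-only sample. Reads came from pools of yeast-expressed, GST-fused human transcription factors on glutathione beads, barcoded with DNA and mixed with that sample, which were incubated with 200 nmole of a random double-stranded 16-mer DNA library in Tris/NaCl/DTT/glycerol buffer at room temperature for 30 min. After washing, the pools were crosslinked with 0.1% formaldehyde, proximity-ligated with BsaI/T4 ligase for 1 h at 37 °C, PCR-amplified and sequenced on an Illumina NextSeq500.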
# ELK1 = molecular target: T2, ELK1 (Homo sapiens, UniProt P19419 1-428); conditions: protein: recombinant; tags: N-terminal GST; dsDNA, one strand shown
# T2 sequence: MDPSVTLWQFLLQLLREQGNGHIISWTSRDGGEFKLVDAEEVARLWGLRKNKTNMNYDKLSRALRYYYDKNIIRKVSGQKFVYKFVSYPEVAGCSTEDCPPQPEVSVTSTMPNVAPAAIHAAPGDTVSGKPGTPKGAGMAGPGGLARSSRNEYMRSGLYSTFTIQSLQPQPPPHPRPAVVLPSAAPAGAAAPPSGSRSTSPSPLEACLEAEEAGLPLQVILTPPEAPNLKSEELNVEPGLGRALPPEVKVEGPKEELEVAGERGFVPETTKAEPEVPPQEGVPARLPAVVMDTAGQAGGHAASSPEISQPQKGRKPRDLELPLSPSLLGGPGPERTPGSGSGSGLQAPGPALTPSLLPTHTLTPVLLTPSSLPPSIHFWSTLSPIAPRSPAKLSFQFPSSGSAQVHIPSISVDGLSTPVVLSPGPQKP
# Summary of the method: as §1
# GABPA = molecular target: T3, GABPA (Homo sapiens, UniProt Q06546 1-454); conditions: protein: recombinant; tags: N-terminal GST; dsDNA, one strand shown
# T3 sequence: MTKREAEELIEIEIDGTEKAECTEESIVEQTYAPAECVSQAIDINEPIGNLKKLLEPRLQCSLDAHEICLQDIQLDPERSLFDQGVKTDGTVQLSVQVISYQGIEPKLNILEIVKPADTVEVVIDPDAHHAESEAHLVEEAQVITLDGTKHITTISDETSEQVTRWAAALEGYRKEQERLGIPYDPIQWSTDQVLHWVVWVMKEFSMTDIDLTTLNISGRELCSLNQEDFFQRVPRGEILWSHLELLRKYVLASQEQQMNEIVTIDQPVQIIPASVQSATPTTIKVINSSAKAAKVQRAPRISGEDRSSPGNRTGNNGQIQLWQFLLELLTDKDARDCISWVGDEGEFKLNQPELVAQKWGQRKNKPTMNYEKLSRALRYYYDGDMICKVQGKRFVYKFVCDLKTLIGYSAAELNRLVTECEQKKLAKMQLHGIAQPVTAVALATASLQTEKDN
# Summary of the method: as §1
# ERG = molecular target: T4, ERG (Homo sapiens, UniProt P11308 1-479); conditions: protein: recombinant; tags: N-terminal GST; dsDNA, one strand shown
# T4 sequence: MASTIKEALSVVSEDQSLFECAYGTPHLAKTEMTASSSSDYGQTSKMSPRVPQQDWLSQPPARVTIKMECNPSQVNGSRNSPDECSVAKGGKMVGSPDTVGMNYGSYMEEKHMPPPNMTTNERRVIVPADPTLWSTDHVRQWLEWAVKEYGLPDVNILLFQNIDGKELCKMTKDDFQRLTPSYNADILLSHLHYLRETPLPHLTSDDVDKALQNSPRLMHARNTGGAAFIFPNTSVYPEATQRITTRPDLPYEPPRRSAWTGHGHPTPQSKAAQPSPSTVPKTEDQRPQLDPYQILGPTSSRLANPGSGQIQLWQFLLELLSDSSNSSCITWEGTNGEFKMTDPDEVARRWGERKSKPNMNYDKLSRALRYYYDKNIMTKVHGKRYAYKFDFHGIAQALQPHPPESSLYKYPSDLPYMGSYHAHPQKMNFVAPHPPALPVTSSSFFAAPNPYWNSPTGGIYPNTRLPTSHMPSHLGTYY
# Summary of the method: as §1
# ELF1 = ELF1 (Homo sapiens, UniProt P32519 1-619); conditions: protein: recombinant; tags: N-terminal GST; dsDNA, one strand shown
# Summary of the method: as §1
# EHF = molecular target: T5, EHF (Homo sapiens, UniProt Q9NZC4 1-300); conditions: protein: recombinant; tags: N-terminal GST; dsDNA, one strand shown
# T5 sequence: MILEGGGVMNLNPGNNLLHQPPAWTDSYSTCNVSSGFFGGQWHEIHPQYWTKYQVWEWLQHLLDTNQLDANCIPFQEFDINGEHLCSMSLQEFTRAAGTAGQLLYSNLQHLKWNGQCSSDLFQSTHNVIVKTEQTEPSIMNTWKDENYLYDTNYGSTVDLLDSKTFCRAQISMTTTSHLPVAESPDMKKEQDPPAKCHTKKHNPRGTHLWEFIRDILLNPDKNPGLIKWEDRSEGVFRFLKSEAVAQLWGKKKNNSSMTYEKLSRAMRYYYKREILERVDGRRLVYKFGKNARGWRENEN
# Summary of the method: as §1
# SPI1 = SPI1 (Homo sapiens, UniProt P17947 1-270); conditions: protein: recombinant; tags: N-terminal GST; dsDNA, one strand shown
# Summary of the method: as §1
# SPIB = SPIB (Homo sapiens, UniProt Q01892 1-262); conditions: protein: recombinant; tags: N-terminal GST; dsDNA, one strand shown
# Summary of the method: as §1
# ELK3 = molecular target: T6, ELK3 (Homo sapiens, UniProt P41970 1-407); conditions: protein: recombinant; tags: N-terminal GST; dsDNA, one strand shown
# T6 sequence: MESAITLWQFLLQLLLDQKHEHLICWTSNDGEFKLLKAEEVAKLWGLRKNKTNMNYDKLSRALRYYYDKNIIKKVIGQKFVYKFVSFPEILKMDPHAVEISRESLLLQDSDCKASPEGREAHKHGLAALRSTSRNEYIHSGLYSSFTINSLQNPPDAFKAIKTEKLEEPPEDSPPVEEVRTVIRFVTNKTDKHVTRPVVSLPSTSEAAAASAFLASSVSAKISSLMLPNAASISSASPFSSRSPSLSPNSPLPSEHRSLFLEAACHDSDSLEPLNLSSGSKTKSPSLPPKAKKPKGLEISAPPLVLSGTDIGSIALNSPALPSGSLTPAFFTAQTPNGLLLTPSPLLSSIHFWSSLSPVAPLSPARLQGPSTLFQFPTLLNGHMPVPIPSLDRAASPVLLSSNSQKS
# Summary of the method: as §1
# FEV = molecular target: T7, FEV (Homo sapiens, UniProt Q99581 1-238); conditions: protein: recombinant; tags: N-terminal GST; dsDNA, one strand shown
# T7 sequence: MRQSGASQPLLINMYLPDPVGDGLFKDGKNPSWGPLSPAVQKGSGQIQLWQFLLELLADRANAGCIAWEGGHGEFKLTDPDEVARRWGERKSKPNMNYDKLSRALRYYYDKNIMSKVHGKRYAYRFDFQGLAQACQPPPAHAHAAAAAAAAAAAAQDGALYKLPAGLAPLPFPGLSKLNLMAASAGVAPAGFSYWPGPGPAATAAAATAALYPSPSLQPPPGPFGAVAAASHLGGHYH
# Summary of the method: as §1
# ETV5 = ETV5 (Homo sapiens, UniProt P41161 1-510); conditions: protein: recombinant; tags: N-terminal GST; dsDNA, one strand shown
# Summary of the method: as §1
# HSF1 = HSF1 (Homo sapiens, UniProt Q00613 1-529); conditions: protein: recombinant; tags: N-terminal GST; chain copies: 3; dsDNA, one strand shown
# Summary of the method: as §1
# SPIC = molecular target: T8, SPIC (Homo sapiens, UniProt Q8N5J4 1-248); conditions: protein: recombinant; tags: N-terminal GST; dsDNA, one strand shown
# T8 sequence: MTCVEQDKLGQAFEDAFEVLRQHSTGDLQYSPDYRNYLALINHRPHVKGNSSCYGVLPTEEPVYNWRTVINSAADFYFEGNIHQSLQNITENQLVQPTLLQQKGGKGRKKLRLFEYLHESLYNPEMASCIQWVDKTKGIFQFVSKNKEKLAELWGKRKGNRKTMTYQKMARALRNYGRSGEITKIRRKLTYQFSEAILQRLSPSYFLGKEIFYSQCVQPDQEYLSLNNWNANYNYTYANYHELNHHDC
# Summary of the method: as §1
# ELF4 = ELF4 (Homo sapiens, UniProt Q99607 1-663); conditions: protein: recombinant; tags: N-terminal GST; dsDNA, one strand shown
# Summary of the method: as §1
# ELK4 = molecular target: T9, ELK4 (Homo sapiens, UniProt P28324-2 1-405); conditions: protein: recombinant; tags: N-terminal GST; dsDNA, one strand shown
# T9 sequence: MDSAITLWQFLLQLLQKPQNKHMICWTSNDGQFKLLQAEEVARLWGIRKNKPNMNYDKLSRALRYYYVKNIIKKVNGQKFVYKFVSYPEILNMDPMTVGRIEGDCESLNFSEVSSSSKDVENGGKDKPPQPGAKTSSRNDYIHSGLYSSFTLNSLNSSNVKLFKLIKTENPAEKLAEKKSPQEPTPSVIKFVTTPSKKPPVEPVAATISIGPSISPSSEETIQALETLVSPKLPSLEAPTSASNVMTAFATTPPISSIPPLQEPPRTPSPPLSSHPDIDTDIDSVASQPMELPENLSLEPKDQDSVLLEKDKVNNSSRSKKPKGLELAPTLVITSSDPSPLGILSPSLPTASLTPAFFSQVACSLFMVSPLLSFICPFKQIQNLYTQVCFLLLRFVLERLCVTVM
# Summary of the method: as §1
# ETV2 = molecular target: T10, ETV2 (Homo sapiens, UniProt O00321 1-342); conditions: protein: recombinant; tags: N-terminal GST; dsDNA, one strand shown
# T10 sequence: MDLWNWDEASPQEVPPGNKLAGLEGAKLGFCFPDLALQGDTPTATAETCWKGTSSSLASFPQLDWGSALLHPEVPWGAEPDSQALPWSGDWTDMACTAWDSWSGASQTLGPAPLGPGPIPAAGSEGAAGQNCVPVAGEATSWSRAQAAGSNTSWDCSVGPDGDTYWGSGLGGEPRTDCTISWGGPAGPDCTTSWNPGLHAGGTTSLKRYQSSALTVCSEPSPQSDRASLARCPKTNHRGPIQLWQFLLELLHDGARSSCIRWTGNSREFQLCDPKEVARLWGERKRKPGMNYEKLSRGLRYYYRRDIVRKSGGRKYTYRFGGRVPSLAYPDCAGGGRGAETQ
# Summary of the method: as §1
# ELF3 = molecular target: T11, ELF3 (Homo sapiens, UniProt P78545 1-371); conditions: protein: recombinant; tags: N-terminal GST; dsDNA, one strand shown
# T11 sequence: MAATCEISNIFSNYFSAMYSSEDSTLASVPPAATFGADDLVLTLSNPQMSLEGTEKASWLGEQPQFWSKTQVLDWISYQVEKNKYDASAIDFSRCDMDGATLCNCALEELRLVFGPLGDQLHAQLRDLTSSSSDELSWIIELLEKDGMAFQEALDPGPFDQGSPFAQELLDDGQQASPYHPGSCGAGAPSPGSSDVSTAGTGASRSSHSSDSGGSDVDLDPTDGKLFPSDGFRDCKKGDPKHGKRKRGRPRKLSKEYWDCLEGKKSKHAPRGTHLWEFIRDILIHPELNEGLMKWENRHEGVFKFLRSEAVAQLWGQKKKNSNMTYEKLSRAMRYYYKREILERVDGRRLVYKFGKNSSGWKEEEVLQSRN
# Summary of the method: as §1
# CRX = CRX (Homo sapiens, UniProt O43186 1-299); conditions: protein: recombinant; tags: N-terminal GST; dsDNA, one strand shown
# Summary of the method: as §1
# ETV1 = ETV1 (Homo sapiens, UniProt P50549 1-477); conditions: protein: recombinant; tags: N-terminal GST; dsDNA, one strand shown
# Summary of the method: as §1
# Sequence of ELF1 (P32519 whole entry): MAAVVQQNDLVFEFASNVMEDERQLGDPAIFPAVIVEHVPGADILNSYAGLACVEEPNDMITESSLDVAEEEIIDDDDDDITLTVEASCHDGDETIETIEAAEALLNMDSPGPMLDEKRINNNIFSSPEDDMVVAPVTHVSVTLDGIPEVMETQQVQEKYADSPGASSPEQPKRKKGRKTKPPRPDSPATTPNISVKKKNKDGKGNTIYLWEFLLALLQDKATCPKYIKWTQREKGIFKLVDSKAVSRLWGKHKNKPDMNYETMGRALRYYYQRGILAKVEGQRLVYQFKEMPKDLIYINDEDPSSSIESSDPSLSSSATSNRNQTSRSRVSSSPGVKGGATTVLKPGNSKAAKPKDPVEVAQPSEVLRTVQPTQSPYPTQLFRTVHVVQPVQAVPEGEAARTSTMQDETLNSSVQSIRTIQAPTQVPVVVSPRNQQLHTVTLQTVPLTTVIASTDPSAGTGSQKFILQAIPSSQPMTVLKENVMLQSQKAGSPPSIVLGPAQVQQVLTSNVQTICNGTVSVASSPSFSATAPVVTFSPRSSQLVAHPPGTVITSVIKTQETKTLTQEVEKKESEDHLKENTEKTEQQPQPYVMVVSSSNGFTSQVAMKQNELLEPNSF
# Sequence of ETV5 (P41161 whole entry): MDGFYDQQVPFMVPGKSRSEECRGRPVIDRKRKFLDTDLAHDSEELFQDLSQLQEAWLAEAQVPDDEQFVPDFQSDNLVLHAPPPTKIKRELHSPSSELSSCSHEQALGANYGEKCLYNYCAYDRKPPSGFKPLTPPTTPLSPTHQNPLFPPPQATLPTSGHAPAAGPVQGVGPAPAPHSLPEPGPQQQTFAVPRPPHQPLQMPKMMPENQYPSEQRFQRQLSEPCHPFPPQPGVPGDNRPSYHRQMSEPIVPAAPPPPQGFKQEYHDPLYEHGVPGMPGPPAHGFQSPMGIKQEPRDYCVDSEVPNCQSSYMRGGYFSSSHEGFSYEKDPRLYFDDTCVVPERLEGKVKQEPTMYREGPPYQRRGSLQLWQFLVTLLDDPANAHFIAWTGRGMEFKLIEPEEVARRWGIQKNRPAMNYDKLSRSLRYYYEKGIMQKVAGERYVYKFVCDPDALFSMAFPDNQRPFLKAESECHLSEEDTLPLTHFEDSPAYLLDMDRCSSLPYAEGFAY
# Sequence of CRX (O43186 whole entry): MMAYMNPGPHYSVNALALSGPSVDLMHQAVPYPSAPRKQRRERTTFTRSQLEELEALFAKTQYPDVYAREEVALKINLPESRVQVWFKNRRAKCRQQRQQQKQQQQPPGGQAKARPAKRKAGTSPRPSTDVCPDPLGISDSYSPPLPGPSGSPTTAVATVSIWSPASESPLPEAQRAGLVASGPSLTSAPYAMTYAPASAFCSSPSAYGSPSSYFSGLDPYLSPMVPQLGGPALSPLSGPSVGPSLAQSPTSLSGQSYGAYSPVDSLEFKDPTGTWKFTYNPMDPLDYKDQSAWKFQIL
# Sequence of SPIB (Q01892 whole entry): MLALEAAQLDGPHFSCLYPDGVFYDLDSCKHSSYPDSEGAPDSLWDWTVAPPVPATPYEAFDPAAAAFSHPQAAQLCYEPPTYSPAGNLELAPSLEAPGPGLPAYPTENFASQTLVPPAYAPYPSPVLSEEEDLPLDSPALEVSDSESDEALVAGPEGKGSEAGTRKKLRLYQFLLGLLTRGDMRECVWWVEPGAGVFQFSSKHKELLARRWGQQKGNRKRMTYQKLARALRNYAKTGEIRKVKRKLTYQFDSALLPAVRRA
# Sequence of HSF1 (Q00613 whole entry): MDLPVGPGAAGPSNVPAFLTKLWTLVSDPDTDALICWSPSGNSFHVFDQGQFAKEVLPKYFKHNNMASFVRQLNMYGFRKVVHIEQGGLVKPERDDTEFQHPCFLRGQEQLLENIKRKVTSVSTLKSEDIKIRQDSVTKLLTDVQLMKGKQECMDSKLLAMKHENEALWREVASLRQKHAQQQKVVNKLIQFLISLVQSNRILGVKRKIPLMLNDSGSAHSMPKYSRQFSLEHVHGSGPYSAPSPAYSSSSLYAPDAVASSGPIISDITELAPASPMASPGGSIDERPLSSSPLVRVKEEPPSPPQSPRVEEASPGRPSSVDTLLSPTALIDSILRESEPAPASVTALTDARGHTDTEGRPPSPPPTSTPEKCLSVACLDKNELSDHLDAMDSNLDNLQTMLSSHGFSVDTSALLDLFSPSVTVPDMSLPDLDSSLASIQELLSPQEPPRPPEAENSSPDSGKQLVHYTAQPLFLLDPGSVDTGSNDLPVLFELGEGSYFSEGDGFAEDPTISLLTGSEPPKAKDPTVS
# Sequence of ETV1 (P50549 whole entry): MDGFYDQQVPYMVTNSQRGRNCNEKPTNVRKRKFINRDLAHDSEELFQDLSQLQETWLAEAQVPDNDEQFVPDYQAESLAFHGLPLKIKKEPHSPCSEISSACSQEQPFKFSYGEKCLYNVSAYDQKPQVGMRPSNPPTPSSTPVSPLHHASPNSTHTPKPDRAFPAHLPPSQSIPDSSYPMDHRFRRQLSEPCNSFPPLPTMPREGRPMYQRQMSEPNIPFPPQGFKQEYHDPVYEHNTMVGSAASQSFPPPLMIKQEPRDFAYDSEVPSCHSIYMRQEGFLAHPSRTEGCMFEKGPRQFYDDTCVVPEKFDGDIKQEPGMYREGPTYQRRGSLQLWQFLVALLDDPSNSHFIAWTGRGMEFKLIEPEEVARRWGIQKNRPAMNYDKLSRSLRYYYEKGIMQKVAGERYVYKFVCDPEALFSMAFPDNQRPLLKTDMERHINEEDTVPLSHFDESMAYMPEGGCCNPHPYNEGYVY
# Sequence of ELF4 (Q99607 whole entry): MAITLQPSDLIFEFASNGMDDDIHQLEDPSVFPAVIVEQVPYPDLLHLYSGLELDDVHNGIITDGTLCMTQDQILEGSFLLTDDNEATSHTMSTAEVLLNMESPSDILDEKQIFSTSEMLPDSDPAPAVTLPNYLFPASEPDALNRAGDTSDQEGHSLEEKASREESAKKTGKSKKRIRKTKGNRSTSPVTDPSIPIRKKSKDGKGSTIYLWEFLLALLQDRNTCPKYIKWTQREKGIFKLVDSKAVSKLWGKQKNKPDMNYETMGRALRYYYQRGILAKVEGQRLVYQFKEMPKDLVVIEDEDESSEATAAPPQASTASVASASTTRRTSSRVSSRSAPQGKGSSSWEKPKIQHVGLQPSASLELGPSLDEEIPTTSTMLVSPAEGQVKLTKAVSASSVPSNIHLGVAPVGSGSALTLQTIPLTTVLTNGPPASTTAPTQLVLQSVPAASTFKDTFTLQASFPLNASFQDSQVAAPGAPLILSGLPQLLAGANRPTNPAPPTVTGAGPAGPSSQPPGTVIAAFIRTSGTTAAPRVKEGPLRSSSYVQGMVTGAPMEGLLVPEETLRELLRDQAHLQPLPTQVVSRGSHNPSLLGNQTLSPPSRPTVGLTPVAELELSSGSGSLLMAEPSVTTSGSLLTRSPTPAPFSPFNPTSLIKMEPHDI
sequence,measurement,setting,value
TAAGCT,binding signal,FLI1,"1.21 fold enrichment (6-mer frequency, TF over GST control)"
same,binding signal,ELK1,"1.24 fold enrichment (6-mer frequency, TF over GST control)"
same,binding signal,GABPA,"1.17 fold enrichment (6-mer frequency, TF over GST control)"
same,binding signal,ERG,"1.18 fold enrichment (6-mer frequency, TF over GST control)"
same,binding signal,ELF1,"1.15 fold enrichment (6-mer frequency, TF over GST control)"
same,binding signal,EHF,"1.2 fold enrichment (6-mer frequency, TF over GST control)"
same,binding signal,SPI1,"1.1 fold enrichment (6-mer frequency, TF over GST control)"
same,binding signal,SPIB,"1.18 fold enrichment (6-mer frequency, TF over GST control)"
same,binding signal,ELK3,"1.12 fold enrichment (6-mer frequency, TF over GST control)"
same,binding signal,FEV,"1.08 fold enrichment (6-mer frequency, TF over GST control)"
same,binding signal,ETV5,"1.16 fold enrichment (6-mer frequency, TF over GST control)"
same,binding signal,HSF1,"1.91 fold enrichment (6-mer frequency, TF over GST control)"
same,binding signal,SPIC,"1.24 fold enrichment (6-mer frequency, TF over GST control)"
same,binding signal,ELF4,"1.18 fold enrichment (6-mer frequency, TF over GST control)"
same,binding signal,ELK4,"1.21 fold enrichment (6-mer frequency, TF over GST control)"
same,binding signal,ETV2,"1.19 fold enrichment (6-mer frequency, TF over GST control)"
same,binding signal,ELF3,"1.32 fold enrichment (6-mer frequency, TF over GST control)"
same,binding signal,CRX,"3.23 fold enrichment (6-mer frequency, TF over GST control)"
same,binding signal,ETV1,"1.23 fold enrichment (6-mer frequency, TF over GST control)"
